The text below walks through data of the supplement of paper PMC7530171.

SMILES strings stand for the structures. Where a name gives a salt, the structure may show the parent alone. ± gives the standard deviation.

The subject of one assay is THP-1. Briefly: THP-1 cell loss relative to DMSO control; higher = more host cell loss (toxicity); extreme values may be limits of the assay. Conditions: 10 µM; 4 days; infection: M. tuberculosis H37Rv. Here is the method: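 OICR kinase inhibitor library screened in duplicate at 10 uM against M. tuberculosis-infected THP-1 macrophages, 4 days at 37 C. THP-1 cell loss (cytotoxicity or loss of adherence) was quantified from Hoechst-stained nuclei counts by high-content imaging and normalised to the 1% DMSO control; 100 = complete loss of host cells.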

The subject of assay [1] is THP-1 macrophages infected with Mycobacterium tuberculosis H37Rv. Briefly: intracellular M.tb growth inhibition relative to DMSO (0) and 4 uM bedaquiline (100); higher = stronger inhibition of intracellular bacterial growth. Conditions: 10 µM; 4 days. On the procedure:
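OICR kinase inhibitor library screened in duplicate at 10 uM against THP-1 macrophages (PMA-differentiated) infected with M. tuberculosis H37Rv-pTEC27 (tdTomato RFP), 4 days at 37 C. Rows with complete host cell loss (placeholder inhibition 0, cell loss 100) were removed.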

As to `CN(C)CC(C)(C)CNc1nn2c(-c3ccccc3)nnc2cc1C1CCC1`, the THP-1 cell loss with THP-1 came out at 18.4 ± 1.3%. Moreover, the “intracellular M.tb growth inhibition” value in assay [1] is -56.3 ± 120%. Taken in the same sequence, the figures for `Cc1csc(-c2nnc(Nc3ccc(Oc4ncccc4-c4ccnc(N)n4)cc3)c3ccccc23)c1` were 62.4 ± 53% and 126 ± 190%.

Compound `Cc1ccc(NC(=O)c2ccc(CN3CCN(C)CC3)cc2)cc1Nc1nccc(-c2cccnc2)n1` [Imatinib (free base)] gave a THP-1 cell loss with THP-1 of 3.31 ± 4.7%. Also, the “intracellular M.tb growth inhibition” value in assay [1] was determined as 33.2 ± 16%. As for `NC(=O)Nc1sc(-c2ccc(F)cc2)cc1C(N)=O`, in assay [1], the “intracellular M.tb growth inhibition” value was -19 ± 13%. In the assay on THP-1, `O=c1c(-c2ccc(O)cc2)coc2cc(O)cc(O)c12` [Genistein] gave a THP-1 cell loss of 4.45 ± 2.2%. For the same compound, the “intracellular M.tb growth inhibition” value in assay [1] amounted to 10.7 ± 10%. For `Cn1cc(C2=C(c3ccc(Cl)cc3Cl)C(=O)NC2=O)c2ccccc21`, the “intracellular M.tb growth inhibition” value in assay [1] is -108 ± 200%. Same read-out and setting: for `O=C(Nc1cc(Cl)cc2c1[nH]c1cnccc12)c1cccnc1` [PS1145 dihydrochloride] the value was -10.6 ± 33%; for `C[C@@H](Oc1cc(-c2cnn(C3CCNCC3)c2)cnc1N)c1c(Cl)ccc(F)c1Cl`, -114 ± 120%.

For the compound `NC1(c2ccc(-c3nc4ccn5c(=O)[nH]nc5c4cc3-c3ccccc3)cc2)CCC1`, the THP-1 cell loss in the assay with THP-1 is 34.3 ± 6.7%. In addition, in assay [1], the “intracellular M.tb growth inhibition” value is -62.1 ± 130%. Turning to `CCCS(=O)(=O)Nc1ccc(F)c(C(=O)c2c[nH]c3ncc(Cl)cc23)c1F`, the THP-1 cell loss in the assay on THP-1 turned out to be 11.5 ± 14%. Also, the “intracellular M.tb growth inhibition” value in assay [1] turned out to be 30.7 ± 35%. Turning to `COc1cc(C[C@H]2C(=O)OC[C@@H]2Cc2ccc(OC)c(OC)c2)ccc1O` [Arctigenin], in assay [1], the “intracellular M.tb growth inhibition” value was 46 ± 8.1%. On to `CNc1cc2c(Nc3cccc(Br)c3)ncnc2cn1`, for which the THP-1 cell loss in the assay with THP-1 was 78.2 ± 5.8%. The “intracellular M.tb growth inhibition” value in assay [1] was determined as 30.2 ± 36%. Taken in the same sequence, the figures for `CCCOc1ccc(/C=C2/SC(=O)NC2=O)cc1` [PIM1/2 Kinase Inhibitor VI] were 4.36 ± 6.2% and 24.9 ± 13%. The corresponding values for `CC[C@@H]1/C=C(\C)C[C@H](C)C[C@H](OC)[C@H]2O[C@@](O)(C(=O)C(=O)N3CCCC[C@H]3C(=O)O[C@H](/C(C)=C/[C@@H]3CC[C@H](Cl)[C@H](OC)C3)[C@H](C)[C@@H](O)CC1=O)[C@H](C)C[C@@H]2OC` [Pimecrolimus] are 28.5 ± 3% and 45.4 ± 4.6%. Taken in the same sequence, the figures for `Oc1cccc(-c2nc(N3CCOCC3)c3oc4ncccc4c3n2)c1` were 24.3 ± 3.9% and -62.7 ± 17%. `Cn1cc(-c2ccc3nnc(C(F)(F)c4ccc5ncccc5c4)n3n2)cn1` returned a THP-1 cell loss in the assay with THP-1 of 13.4 ± 19%. Besides, the “intracellular M.tb growth inhibition” value in assay [1] was -109 ± 120%.

As for `COc1cc2ncnc(Nc3cccc(Cl)c3)c2cc1OC` [Tyrphostin AG 1478 mesylate], the “intracellular M.tb growth inhibition” value in assay [1] stood at 2.11 ± 14%. Same read-out and setting: the value for `O=c1cc(-c2cccc3c2Sc2ccccc2S3)oc(N2CCOCC2)c1` was 3.07 ± 24%; that for `COc1cc2ncnc(Nc3cccc(Br)c3)c2cc1OC` was -64 ± 39%. On to `COc1cc2c(Nc3ccc(NC(=O)c4ccccc4)cc3)ncnc2cc1OCCCN1CCOCC1`, for which the THP-1 cell loss with THP-1 is 27.2 ± 1.4%. For the same compound, the “intracellular M.tb growth inhibition” value in assay [1] is -10.1 ± 48%. On to `CN(C)C/C=C/C(=O)Nc1cc2c(Nc3ccc(F)c(Cl)c3)ncnc2cc1O[C@H]1CCOC1`, for which, in assay [1], the “intracellular M.tb growth inhibition” value was determined as 18.3 ± 3%. Same read-out and setting: for `COc1ccc(OC)c2c(=S)c3ccccc3[nH]c12` the value was -14.9 ± 44%. Consider `CC(C)n1nc(-c2cc3cc(O)ccc3[nH]2)c2c(N)ncnc21`, for which the THP-1 cell loss in the assay with THP-1 was 92.9 ± 10%. The “intracellular M.tb growth inhibition” value in assay [1] was 14.1 ± 20%.

`COc1cc2ncc(-c3ccccc3)nc2cc1OC` [Tyrphostin AG-1296]: the “intracellular M.tb growth inhibition” value in assay [1] is 1.21 ± 2%. Regarding `O=C(Nc1cccc(Nc2ncc(Br)c(NCCc3cnc[nH]3)n2)c1)N1CCCC1`, in the assay on THP-1, the THP-1 cell loss was 36 ± 15%. In assay [1], the “intracellular M.tb growth inhibition” value is -256 ± 330%. Take `Cc1cc(F)c(Nc2ncnc3cc(OCc4ccccc4)ccc23)cc1O`: the “intracellular M.tb growth inhibition” value in assay [1] was 38.8 ± 33%. Compound `Cc1cc(C)c(/C=C2\C(=O)Nc3ccccc32)[nH]1` came in with a THP-1 cell loss in the assay on THP-1 of 34.2 ± 39%. Also, the “intracellular M.tb growth inhibition” value in assay [1] was determined as 8.19 ± 12%. The corresponding values for `C[C@@H]1CCN(C(=O)CC#N)C[C@@H]1N(C)c1ncnc2[nH]ccc12` are 9.64 ± 8.9% and -17.5 ± 21%.

`CC(C)CCN1c2nc(Nc3cc(F)c(O)c(F)c3)ncc2N(C)C(=O)C1C` (centres undefined) yielded a THP-1 cell loss in the assay on THP-1 of 56.5 ± 6.2%. Besides, the “intracellular M.tb growth inhibition” value in assay [1] is -228 ± 190%. The corresponding values for `Cc1cc(C(C)Nc2ccccc2)c2nc(N3CCOCC3)cc(=O)n2c1` (centres undefined) are 10.5 ± 5.8% and -38.7 ± 24%. The corresponding values for `Cc1nc2sccn2c(=O)c1CCN1CCC(=C(c2ccccc2)c2ccc(F)cc2)CC1` are 0% and 58.1 ± 4.4%.

`COc1cc2c(Oc3ccc4[nH]c(C)cc4c3F)ncnc2cc1OCCCN1CCCC1` [Cediranib] returned a THP-1 cell loss with THP-1 of 91.7 ± 12%. Further, the “intracellular M.tb growth inhibition” value in assay [1] was found to be 6.57 ± 9.3%. Taken in the same sequence, the figures for `C[C@@H](Oc1cc(-n2cnc3ccc(CN4CCN(C)CC4)cc32)sc1C(N)=O)c1ccccc1C(F)(F)F` were 23.7 ± 4.8% and -31.9 ± 42%.

In the assay on THP-1, `NCC(=O)Nc1ccc(-n2nc(C(F)(F)F)cc2-c2ccc3c(ccc4ccccc43)c2)cc1` yielded a THP-1 cell loss of 33.1 ± 2.5%. Further, the “intracellular M.tb growth inhibition” value in assay [1] was 92.3 ± 8.1%. In turn, `O=C(Nc1ccc(-c2cn[nH]c2)cc1)C1COc2ccccc2O1` (centres undefined) [Rho Kinase Inhibitor V] came in with a THP-1 cell loss with THP-1 of 6.82 ± 9.6%. Further, in assay [1], the “intracellular M.tb growth inhibition” value was 27.7 ± 10%. Taken in the same sequence, the figures for `CCc1nc(-c2cccc(C)c2)c(-c2ccnc(NC(=O)c3ccccc3)c2)s1` were 23.2 ± 2.1% and 0.0588 ± 120%. As to `COc1ccc(-c2ccc3c(N4CCOC[C@@H]4C)nc(N4CCOC[C@@H]4C)nc3n2)cc1CO`, the “intracellular M.tb growth inhibition” value in assay [1] was -202 ± 240%.

In the assay with THP-1, `N#CC[C@H](C1CCCC1)n1cc(-c2ncnc3[nH]ccc23)cn1` had a THP-1 cell loss of 26.3 ± 7.9%. In addition, the “intracellular M.tb growth inhibition” value in assay [1] was -157 ± 220%. For the compound `CC(C)(C)c1cc(NC(=O)Nc2ccc(-c3cn4c(n3)sc3cc(OCCN5CCOCC5)ccc34)cc2)no1`, the “intracellular M.tb growth inhibition” value in assay [1] was determined as 85.7 ± 43%.
